Compound activity from PubChem BioAssay.
The list is not random: actives were taken first. Their share in the collection is about 1.6%.
KCNQ2 enhance = potentiators of rat KCNQ2 potassium channel. Potassium voltage-gated channel subfamily KQT member 2 (Rattus norvegicus), O88943. CHO-K1 KCNQ2, FluxOR thallium flux fluorescence; active compounds read high. B-score at 10 µM. 0.54% of 310,000 active. AID 2239, 2010;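 active means fluorescence ratio B-score at least 3 SD of library B-scores, with initial fluorescence B-score within 3 of them, cut at about 5.3 in these data; same plate scores as AID 2156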;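 further: B-score of peak minus minimum over baseline fluorescence ratio after K+ and Tl+ stimulus; positive B-score means potentiation of KCNQ2 with more thallium influx and brighter signal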
Target sequence (O88943 whole entry, looked up): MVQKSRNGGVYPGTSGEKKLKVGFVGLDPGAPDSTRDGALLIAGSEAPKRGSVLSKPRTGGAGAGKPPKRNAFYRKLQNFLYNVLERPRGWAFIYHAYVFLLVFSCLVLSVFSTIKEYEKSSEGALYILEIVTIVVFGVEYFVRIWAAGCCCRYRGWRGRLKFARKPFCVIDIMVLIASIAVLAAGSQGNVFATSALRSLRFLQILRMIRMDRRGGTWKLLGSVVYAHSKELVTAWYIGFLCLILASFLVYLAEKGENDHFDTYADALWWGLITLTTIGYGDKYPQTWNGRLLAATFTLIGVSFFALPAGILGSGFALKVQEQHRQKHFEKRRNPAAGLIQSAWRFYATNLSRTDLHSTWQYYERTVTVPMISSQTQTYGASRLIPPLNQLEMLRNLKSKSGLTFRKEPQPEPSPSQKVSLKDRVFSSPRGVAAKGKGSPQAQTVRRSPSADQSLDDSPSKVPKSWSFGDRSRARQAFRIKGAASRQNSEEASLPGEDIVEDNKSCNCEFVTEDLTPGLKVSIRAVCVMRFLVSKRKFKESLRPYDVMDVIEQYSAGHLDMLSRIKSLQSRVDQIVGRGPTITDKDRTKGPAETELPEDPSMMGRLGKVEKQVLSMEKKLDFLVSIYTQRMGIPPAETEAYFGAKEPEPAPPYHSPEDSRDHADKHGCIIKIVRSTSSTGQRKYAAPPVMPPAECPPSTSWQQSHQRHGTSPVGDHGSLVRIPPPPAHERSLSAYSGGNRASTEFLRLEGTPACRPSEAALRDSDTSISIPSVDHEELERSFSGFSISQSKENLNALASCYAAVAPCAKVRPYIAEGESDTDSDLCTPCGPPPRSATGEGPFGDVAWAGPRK
KCNQ2 inh = rat KCNQ2 potassium channel inhibitors, primary screen, cell-based, CHO-K1, FluxOR thallium flux, B-score; Potassium voltage-gated channel subfamily KQT member 2 (Rattus norvegicus), O88943; 20 min; active compounds read low; B-score at 10 µM; 1.1% of 310,000 active;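 active means fluorescence ratio B-score at most minus 3 library SDs, with starting brightness B-score within 2 library SDs, cut at about -5.5 in these data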
KCNQ2 block conf = rat KCNQ2 potassium channel inhibitors, confirmation, cell-based, thallium flux. KCNQ2-expressing cells, inhibition; active compounds read low. 57% of 1,000 active. shares compounds with KCNQ2 inh. activity change, negative = inhibition, % at 10 µM
KCNQ1 spec = human KCNQ1 channel inhibition, counter-screen for KCNQ2 inhibitor project, cell-based, FluxOR thallium flux. shares compounds with KCNQ2 inh. KCNQ1-expressing cells, FluxOR thallium flux fluorescence; active compounds read low. activity change, negative = inhibition, % at 10 µM. 15% of 1,000 active. AID 493026, 2011;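 active means activity change at least 3 SD of negative controls below their mean in both duplicate wells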;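 further: CHO cells stably transfected with KCNQ1 and depolarized by potassium stimulus; peak minus minimum fluorescence over baseline after thallium addition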
CHO Tl ctr = thallium flux change in parental CHO cells, counter-screen for KCNQ2 inhibitor project. shares compounds with KCNQ2 inh. 14% of 1,000 active. activity change, % at 10 µM. active compounds read low
KCNQ2 patch conf = rat KCNQ2 channel inhibitors, confirmation, cell-based, automated patch clamp, single concentration; shares compounds with KCNQ2 inh; KCNQ2-expressing cells, automated patch clamp current; calls only at 10 µM; 49% of 550 active; AID 588531, 2011
Numbers stand for hits; n = inactive; x = no result shown; + = active, no number. Unless noted, how the calls were made is not given here.

SMILES	KCNQ2 enhance	KCNQ2 inh	KCNQ2 block conf	KCNQ1 spec	CHO Tl ctr	others
CCOC(=O)N1CCc2c(sc3c2c(=O)n(Cc2ccccc2)c(=O)n3Cc2ccccc2F)C1	n	-12	n	n	n
COc1cc2c(cc1OC)CN(C(=S)NC(=O)c1ccccc1)CC2	n	n	x	x	x
COc1ccc(Br)cc1CNC(=O)CN1C(=O)C(c2ccccc2)Oc2cccnc21 (configuration not stated)	n	-7	-26%	n	n	KCNQ2 patch conf=+
O=[N+]([O-])c1cc(-c2cnc3ccccc3n2)ccc1Oc1ccc(F)cc1	n	-8.4	-20%	n	n	KCNQ2 patch conf=n
O=C(OCc1ccccc1Cl)c1ccccc1C(=O)c1ccccc1	n	-8.3	-36%	-36%	-34%	KCNQ2 patch conf=n
COc1ccc(Oc2ccc(C(F)(F)F)cc2NC(=O)c2ccc(F)cc2)cc1	x	n	x	x	x
O=C(c1cc(-c2ccc(Cl)s2)nc2ccccc12)N1CCCC1	n	n	x	x	x
CC1=C/C(=C(\c2cc(C)c(O)c(Br)c2)c2ccccc2S(=O)(=O)O)C=C(Br)C1=O	n	n	x	x	x
CC1Cc2ccccc2N1C(=O)CCN1C(=O)C2C3C=CC(C3)C2C1=O (configuration not stated)	n	n	x	x	x
CCOC(=O)N1C/C(=C\c2ccccc2)C(=O)/C(=C/c2ccccc2)C1	n	-6.9	-33%	n	n	KCNQ2 patch conf=n
N#CN(Cc1ccccc1)Cc1ccccc1	x	n	x	x	x
Cc1cc(C(c2ccc(C)o2)c2ccc(C)o2)c(O)c([N+](=O)[O-])c1	n	-8.9	n	n	n
Cc1ccc(OCC(O)CNCc2ccccc2)cc1C (configuration not stated)	x	n	x	x	x
COC(=O)CN(c1ccccc1)S(=O)(=O)c1ccc(F)cc1	n	n	x	x	x
Cc1noc(C)c1C(=O)OCC(=O)c1c[nH]c2ccccc12	x	n	x	x	x
COc1ccc(N2C(=O)NC(NC(=O)c3cccnc3)(C(F)(F)F)C2=O)cc1 (configuration not stated)	x	n	x	x	x
O=C(OCC(=O)N1CCN(c2ccccc2)CC1)c1cc(Cl)ccc1[N+](=O)[O-]	n	n	x	x	x
Cc1nn(C)c(C(=O)Sc2ccccc2)c1[N+](=O)[O-]	n	-7.89	-33.0%	n	n	KCNQ2 patch conf=n
Cc1cccc(CS(=O)(=O)Cc2ccc(C(=O)NC3CCCC3)o2)c1	n	n	x	x	x
COCCN(C(=O)Cc1cccs1)C(C(=O)NCc1ccc(OC)cc1)c1ccc(C(C)C)cc1 (configuration not stated)	n	-8.6	-35%	n	n	KCNQ2 patch conf=+
CCOc1ccc2nc(COC(=O)c3cccc([N+](=O)[O-])c3)c(C(C)=O)[n+]([O-])c2c1	x	n	x	x	x
C=C1SC(=Nc2c(C)cccc2Cl)N(C(=O)c2sc3ccccc3c2Cl)C12CCCCC2	x	n	x	x	x
C=C1SC(Nc2c(C)cc(C)cc2C)=NC12CCCCC2	n	-7.6	-28%	n	n	KCNQ2 patch conf=n
C=CCn1c(=O)c(C(=O)NC(C)c2ccccc2)c(O)c2ccccc21 (configuration not stated)	n	-8.2	-30%	n	n	KCNQ2 patch conf=n
O=C(CN1C(=O)C(=O)N(Cc2ccco2)C1=O)NC1CCCCC1	x	n	x	x	x
SMILES	KCNQ2 enhance	KCNQ2 inh	KCNQ2 block conf	KCNQ1 spec	CHO Tl ctr	others
CCCc1cc(-c2n[nH]c(=S)n2CC)cs1	n	n	x	x	x
COc1ccc(C2(C(=O)NCc3ccccc3Cl)CCOCC2)cc1OC	n	n	x	x	x
C/C(=N\OCC(=O)Nc1cc(C)cc(C)c1)c1ccc2c(c1)OCCO2	x	n	x	x	x
Cc1ccc(C(=O)CCS(=O)(=O)c2ccc(Br)cc2)cc1	x	n	x	x	x
CCC(Oc1ccc(Br)cc1Cl)C(=O)Nc1nnc(C2CC2)s1 (configuration not stated)	n	n	x	x	x
O=C(/C=C/c1cccc(OCc2ccccc2)c1)c1cccnc1	n	-6.8	-29%	n	n	KCNQ2 patch conf=n
CC1(C)Cc2c(C#N)c(NC3CCCCC3)nc(-c3ccco3)c2CO1	n	-13	n	n	n
